Screening data: PubChem BioAssay, Broad Institute
IDE exosite FP – displaces the probe from the exo-site of human IDE; P14735; purified IDE, FL-6b probe fluorescence polarization; stronger effect = lower value; z-score at 20 µM; 17,000 tested, 6.3% active; AID 1259349;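 active means z-score of -3 or lower, meaning strong loss of probe binding signal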;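 further: His-tagged human IDE residues 42-1019 made in E. coli with 30 nM FL-6b probe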
Target sequence (P14735 42-1019 limits assumed): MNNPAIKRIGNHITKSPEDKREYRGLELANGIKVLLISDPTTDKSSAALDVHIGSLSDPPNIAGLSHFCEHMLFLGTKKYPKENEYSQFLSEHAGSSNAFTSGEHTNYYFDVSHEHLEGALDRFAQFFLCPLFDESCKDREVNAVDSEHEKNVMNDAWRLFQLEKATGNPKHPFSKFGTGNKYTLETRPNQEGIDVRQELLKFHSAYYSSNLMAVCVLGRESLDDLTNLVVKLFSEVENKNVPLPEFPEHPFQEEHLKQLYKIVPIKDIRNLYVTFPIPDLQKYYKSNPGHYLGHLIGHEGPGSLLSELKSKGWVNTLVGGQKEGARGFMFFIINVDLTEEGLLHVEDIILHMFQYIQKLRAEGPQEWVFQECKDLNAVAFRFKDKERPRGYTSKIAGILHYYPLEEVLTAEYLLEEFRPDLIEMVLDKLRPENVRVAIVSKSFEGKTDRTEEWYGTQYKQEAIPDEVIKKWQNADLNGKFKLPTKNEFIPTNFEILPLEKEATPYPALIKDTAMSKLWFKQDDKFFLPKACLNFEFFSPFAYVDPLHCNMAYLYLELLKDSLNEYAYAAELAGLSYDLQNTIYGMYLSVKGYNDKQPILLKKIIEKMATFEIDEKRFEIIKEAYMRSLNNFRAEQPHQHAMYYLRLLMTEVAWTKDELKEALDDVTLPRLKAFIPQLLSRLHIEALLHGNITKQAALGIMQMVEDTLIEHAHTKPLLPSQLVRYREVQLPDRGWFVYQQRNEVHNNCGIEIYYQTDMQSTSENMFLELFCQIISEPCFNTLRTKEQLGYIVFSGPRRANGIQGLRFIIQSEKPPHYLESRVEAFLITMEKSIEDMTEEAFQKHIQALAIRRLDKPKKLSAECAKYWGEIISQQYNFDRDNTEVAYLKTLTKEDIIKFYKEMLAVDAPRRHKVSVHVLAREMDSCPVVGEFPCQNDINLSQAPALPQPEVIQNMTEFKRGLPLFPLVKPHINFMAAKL
Numbers stand for hits; 0 = inactive; ! = a repeat was not active. Many of the other results were omitted from the sample, so hits are more common in it than they were.

SMILES | IDE exosite FP
N#C[C@H]1[C@H](c2ccc(-c3cccc(F)c3)cc2)[C@@H](CO)N1S(=O)(=O)c1cccc(F)c1 | 0
Cc1ccccc1-c1ccc([C@@H]2[C@@H](CO)N3C(=O)CN(C(=O)c4ccncc4)C[C@@H]23)cc1 | -3.55
CCCC#Cc1ccc([C@H]2[C@@H](CO)N3CCCCN(Cc4ccncc4)C[C@@H]23)cc1 | 0
CN(C)CC(=O)N1[C@H](C#N)[C@H](c2ccc(C#CC3CCCC3)cc2)[C@@H]1CO | 0
COc1ccccc1-c1ccc([C@@H]2[C@@H](CO)N(C(=O)CN(C)C)[C@H]2C#N)cc1 | -15
CC(C)NC(=O)N1[C@H](CO)[C@H](c2ccccc2-c2ccc(F)cc2)[C@@H]1C#N | 0
Cc1ccccc1-c1ccc(C2[C@@H]3CN(Cc4ccc5c(c4)OCO5)C[C@H]2N3)cc1 (stereo not given in full) | -4.3!
CN1CCN(C(=O)C[C@@H]2CC[C@H]3[C@@H](COc4ccc(NC(=O)c5cccs5)cc4C(=O)N3C)O2)CC1 | 0
COCC(=O)N1CC(=O)N2[C@H](C1)[C@@H](c1ccc(C#Cc3cccnc3)cc1)[C@@H]2CO | 0
O=C(Cc1cccnc1)N1CC(=O)N2[C@H](C1)[C@@H](c1ccc(-c3cccc(F)c3)cc1)[C@@H]2CO | -7
COCCNC(=O)C[C@@H]1CC[C@H]2[C@@H](COC[C@H](O)CN2Cc2ccc(Cl)c(Cl)c2)O1 | 0
O=C(NC1CCC1)[C@@H]1[C@@H](CO)[C@@H]2Cn3c(ccc(-c4ccncc4)c3=O)[C@H]1N2Cc1cocn1 | 0
COc1cccc(-c2ccc([C@H]3[C@@H](CO)N4C(=O)CN(C(=O)c5ccncc5)C[C@@H]34)cc2)c1 | -8.6
O=C(C1CC1)N1CC(=O)N2[C@@H](CO)[C@@H](c3ccc(C#CCc4ccccc4)cc3)[C@@H]2C1 | -3.3
O=C(CC(F)(F)F)N1C[C@H]2[C@@H](c3ccccc31)[C@H](CO)N2Cc1cccnc1 | 0
CC(C)(O)C#Cc1ccc([C@@H]2[C@H](CO)N3CCCCN(C(=O)c4cccnc4)C[C@@H]23)cc1 | 0
COc1ccccc1-c1ccccc1[C@H]1[C@@H](C#N)N(C(=O)C2CC2)[C@@H]1CO | 0
COc1ccc(-c2ccc([C@H]3[C@@H](C#N)N(C(=O)c4cccc(F)c4)[C@H]3CO)cc2)cc1 | 0
Cc1ccccc1-c1ccc([C@@H]2[C@H](CO)N3C(=O)CN(C(=O)c4ccncc4)C[C@@H]23)cc1 | -5.29
CCC(=O)N1[C@@H](CO)[C@@H](c2ccc(-c3cccc(F)c3)cc2)[C@@H]1CNC(C)=O | 0
O=C(CN1CCOCC1)N1CCCCN2[C@H](CO)[C@H](c3ccc(C#Cc4ccccc4)cc3)[C@@H]2C1 | -13
COc1ccccc1-c1ccc2c(c1)[C@@H]1[C@@H](CCN1S(=O)(=O)c1ccc(C)cc1)[C@H](CO)N2 | 0
O=C(c1ccccc1)N1CC(=O)N2[C@H](CO)[C@H](c3ccc(C#CC4CC4)cc3)[C@H]2C1 | 0
CN(C)C(=O)c1ccc(-c2ccc(C3[C@H]4CNC[C@@H]3N4CC3CCCCC3)cc2)cc1 (stereo not given in full) | 0
O=C(C[C@H]1C[C@H]2c3cc(NS(=O)(=O)c4ccc(F)cc4)ccc3O[C@H]2[C@@H](CO)O1)NCCN1CCCCC1 | 0
SMILES | IDE exosite FP
C[C@@H]1CCCCO[C@@H](CN(C)C(=O)Nc2cccc3ccccc23)[C@H](C)CN([C@@H](C)CO)C(=O)c2cc(NC(=O)CCC(F)(F)F)ccc2O1 | 0
C/C=C/c1ccc([C@@H]2[C@H](CO)N3C(=O)CN(S(=O)(=O)c4cccc(F)c4)C[C@@H]23)cc1 | 0
Cc1ccccc1S(=O)(=O)N1CCCCN2[C@H](CO)[C@@H](c3ccc(-c4cncnc4)cc3)[C@@H]2C1 | -4.6
O=C(C1CCCC1)N1CC2(C1)[C@@H](c1ccccc1)[C@H](CO)N2Cc1ccc(Cl)cc1 | 0
CN(C)C(=O)C[C@H]1C=C[C@H](NC(=O)c2ccc(F)cc2)[C@H](CO)O1 | 0
O=C(Nc1ccc2c(c1)[C@@H]1C[C@H](CC(=O)N3CCc4ccccc4C3)O[C@@H](CO)[C@@H]1O2)c1ccc2c(c1)OCO2 | 0
CCN(C[C@@H]1N[C@@H](CO)[C@H]1c1ccc(-c2cccc(F)c2)cc1)C(=O)COC | 0
C/C=C/c1ccccc1[C@@H]1[C@@H](C#N)N(C(=O)c2cccnc2)[C@@H]1CO | 0
COc1ccccc1-c1ccc([C@@H]2[C@@H](C#N)N(C(=O)C3CCC3)[C@H]2CO)cc1 | -5.2
O=C(Nc1ccccc1)N1CCCCN2[C@@H](CO)[C@@H](c3ccc(C#Cc4cccnc4)cc3)[C@@H]2C1 | 0
COc1ccc2c3c([nH]c2c1)[C@H](CO)N(C(=O)C1CCOCC1)CC31CCN(Cc2cccc(F)c2)CC1 | 0
O=C(C1CCOCC1)N1CC(=O)N2[C@@H](CO)[C@@H](c3ccc(C#CCc4ccccc4)cc3)[C@@H]2C1 | 0
O=C(NC1CCCCC1)N1CC(=O)N2[C@H](C1)[C@@H](c1ccc(-c3ccccc3)cc1)[C@@H]2CO | -9.1
O=C(Nc1ccccc1)N1CCCCN2[C@H](CO)[C@@H](c3ccc(C#Cc4cccnc4)cc3)[C@H]2C1 | 0
O=C(c1ccncc1)N1CC(=O)N2[C@@H](CO)[C@@H](c3ccc(-c4cccnc4)cc3)[C@@H]2C1 | 0
O=C(NC1CCCC1)N1CCCCN2[C@@H](CO)[C@@H](c3ccc(-c4ccccc4)cc3)[C@@H]2C1 | -7
COc1ccccc1-c1ccc([C@@H]2[C@@H](C#N)N(C(=O)C3CC3)[C@H]2CO)cc1 | -10.6
O=C(NC1CCCC1)N[C@@H]1C=C[C@H](CC(=O)N2CCOCC2)O[C@H]1CO | 0
COc1cccc(CN2C[C@@H]3N[C@H](C2)C3c2ccc(-c3ccccc3OC)cc2)c1 (stereo not given in full) | -8.6!
COc1cccc(-c2ccc([C@@H]3[C@H]4CN(C(=O)c5ccc(F)cc5)CCCCN4[C@H]3CO)cc2)c1 | 0
N#C[C@H]1[C@@H](c2ccc(-c3cccnc3)cc2)[C@@H](CO)N1C(=O)C1CCOCC1 | -3.04
CCCNC(=O)N(C)C[C@H]1[C@H](c2ccccc2)[C@@H](CO)N1C(=O)c1ccccc1 | 0
O=C(NC[C@@H]1[C@H](c2ccccc2)[C@@H](CO)N1CC1CCCC1)c1cccnc1 | 0
OC[C@H]1[C@@H](c2ccc(-c3cccc(F)c3)cc2)[C@@H]2CN(Cc3cncnc3)CCCCN12 | 0
CS(=O)(=O)N1CCCCN2[C@H](CO)[C@@H](c3ccc(C4=CCCC4)cc3)[C@H]2C1 | 0
SMILES | IDE exosite FP
CS(=O)(=O)N1CC2(C1)[C@H](c1ccccc1)[C@@H](CO)N2Cc1ccccc1 | 0
C[C@@H](NC(=O)C[C@@H]1C=C[C@H](NS(=O)(=O)c2cccc(F)c2)[C@H](CO)O1)c1ccccc1 | 0
CC(C)NC(=O)N1[C@@H](C#N)[C@H](c2ccc(C#CC3CCCCC3)cc2)[C@@H]1CO | 0
Cc1ccccc1-c1ccc([C@H]2[C@@H](CO)N3CCCCN(C(=O)c4cccnc4)C[C@H]23)cc1 | -16.5
CCS(=O)(=O)N1CC(=O)N2[C@H](C1)[C@@H](c1ccc(C#CCC(C)C)cc1)[C@@H]2CO | 0
CCS(=O)(=O)N1CCCCN2[C@@H](CO)[C@@H](c3ccc(C4=CCCC4)cc3)[C@@H]2C1 | 0
COc1ccc2c3c(n(C)c2c1)[C@H](CO)N(S(C)(=O)=O)CC31CN(CC2CCOCC2)C1 | 0
COc1ccccc1-c1ccccc1[C@H]1[C@H](C#N)N(C(=O)C2CCC2)[C@H]1CO | 0
O=C(C1CCC1)N1CC(=O)N2[C@H](C1)[C@@H](c1ccc(C#Cc3cccc(F)c3)cc1)[C@@H]2CO | 0
